According to PubChem BioAssay (NCI):
About 83,000 compounds went through this panel and 20% of them were active in at least one assay; those are over-represented in the sample as a whole.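 The endpoint reported here, percent growth, reads 100 for growth as untreated, 0 for no net growth and -100 for all cells dead.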 The source made the active and inactive calls. How the source made its calls: active means growth percent below 10; inactive means the rest.

Assays:
Experiment in all cases: NCI-60 one-dose screen, 48 h (100 = growth as untreated, 0 = no growth, -100 = all killed)
SK-MEL-2 melanoma = settings: 10 µM unless noted
EKVX NSCLC = settings: 10 µM unless noted
SN12C renal = settings: 10 µM unless noted
TK-10 renal = settings: 10 µM unless noted
ACHN renal = settings: 10 µM unless noted
CAKI-1 renal = settings: 10 µM
A498 renal = settings: 10 µM unless noted
CCRF-CEM leukemia = settings: 10 µM unless noted
MOLT-4 leukemia = settings: 10 µM unless noted
OVCAR-8 ovarian = settings: 10 µM unless noted
OVCAR-5 ovarian = settings: 10 µM unless noted
OVCAR-4 ovarian = settings: 10 µM unless noted
SK-OV-3 ovarian = settings: 10 µM unless noted
IGROV1 ovarian = settings: 10 µM unless noted
OVCAR-3 ovarian = settings: 10 µM unless noted
HS 578T breast = settings: 10 µM unless noted
NCI/ADR-RES ovarian = settings: 10 µM unless noted
UO-31 renal = settings: 10 µM unless noted
SR leukemia = settings: 10 µM unless noted
RPMI-8226 leukemia = settings: 10 µM unless noted

Structure (SMILES)	growth (SK-MEL-2 melanoma)	growth (EKVX NSCLC)	growth (SN12C renal)	growth (TK-10 renal)	growth (ACHN renal)	growth (CAKI-1 renal)	growth (A498 renal)	growth (CCRF-CEM leukemia)	growth (MOLT-4 leukemia)	growth (OVCAR-8 ovarian)	growth (OVCAR-5 ovarian)	growth (OVCAR-4 ovarian)	growth (SK-OV-3 ovarian)	growth (IGROV1 ovarian)	growth (OVCAR-3 ovarian)	growth (HS 578T breast)	growth (NCI/ADR-RES ovarian)	growth (UO-31 renal)	growth (SR leukemia)	growth (RPMI-8226 leukemia)
c1ccc([Se]CCCN2CCN(CCC[Se]c3ccccc3)CC2)cc1	121% (inactive)	1.25% (active)	104% (inactive)	129% (inactive)	100% (inactive)	-23.6% (active)	116% (inactive)	105% (inactive)	127% (inactive)	119% (inactive)	121% (inactive)	101% (inactive)	113% (inactive)	103% (inactive)	116% (inactive)	110% (inactive)	101% (inactive)			
CN(CCNCc1ccccn1)CCNCc1ccccn1	-2.1% (active)	23.8% (inactive)	27.9% (inactive)				-91.9% (active)	10.7% (inactive)	1.98% (active)	13.5% (inactive)	-1.39% (active)	-17.3% (active)	-23% (active)	26.9% (inactive)	-37.1% (active)	48.9% (inactive)	4.32% (active)	-11.8% (active)	9.92% (active)	18.9% (inactive)
CC(=O)c1ccc2c(c1)C1C=CCC1[C@H](c1cc3c(cc1Br)OCO3)N2 (some centres undefined)	16.1% (inactive)	34.9% (inactive)	43.5% (inactive)	60.6% (inactive)	38.6% (inactive)		13.5% (inactive)	4.69% (active)	7.5% (active)	16.8% (inactive)	34.7% (inactive)	56.1% (inactive)	34.2% (inactive)		8.44% (active)	7.06% (active)	10.8% (inactive)			9.1% (active)
COc1ccc(-c2nn(-c3ccc(NC(=O)Nc4ccc(Cl)c(C(F)(F)F)c4)cc3)cc2-c2ccncc2)cc1Cl	-43.4% (active)	11.1% (inactive)	16.5% (inactive)				-5.72% (active)	6.6% (active)	8.53% (active)	9.53% (active)	14.5% (inactive)	45.1% (inactive)	23.9% (inactive)	24.8% (inactive)	-1.59% (active)		9.1% (active)	3.92% (active)	-7.31% (active)	-33.1% (active)
O=C(NCCNc1nccc(-c2c(-c3cccc(O)c3)nc3sccn23)n1)c1ccccc1O	13.9% (inactive)	66.8% (inactive)	48% (inactive)			24.3% (inactive)	104% (inactive)	18.9% (inactive)	46.2% (inactive)	41.3% (inactive)	88.7% (inactive)	96.2% (inactive)	60.5% (inactive)	31.6% (inactive)	60.2% (inactive)		73.6% (inactive)	34.6% (inactive)	63.2% (inactive)	11.6% (inactive)
O=[N+]([O-])c1ccccc1NC1c2ccccc2Oc2ccccc21	57% (inactive)	78.2% (inactive)	92.9% (inactive)			45.6% (inactive)	10.7% (inactive)	42.9% (inactive)	13.8% (inactive)	72.9% (inactive)	76.8% (inactive)	98.7% (inactive)	76.9% (inactive)	49.3% (inactive)	3.28% (active)		31.4% (inactive)	60.8% (inactive)	2.25% (active)	69.5% (inactive)
O=[N+]([O-])c1cccc(C2c3ccccc3Oc3ccccc32)c1	107% (inactive)	93.9% (inactive)	99.9% (inactive)		89.1% (inactive)		94.1% (inactive)	88.6% (inactive)	79.6% (inactive)	89.4% (inactive)	90.8% (inactive)	91% (inactive)	84.1% (inactive)	76.8% (inactive)	91.7% (inactive)		93.7% (inactive)	70.7% (inactive)		82.2% (inactive)
O=C(Nc1ccc(-n2ccc3c(NC(=O)c4ccccc4)ncnc32)cc1)Nc1cccc(Cl)c1Cl	-39.1% (active)	-5.65% (active)	-31.9% (active)		-20.4% (active)		12% (inactive)	16.5% (inactive)	25.5% (inactive)	13.4% (inactive)	17.5% (inactive)	-74.3% (active)	-14.8% (active)		-41.7% (active)		4.77% (active)	-80.4% (active)		10.2% (inactive)
COc1cc(Nc2ncccc2C(=O)Nc2nc3ccc(F)cc3s2)cc(OC)c1OC	75.3% (inactive)	22% (inactive)	63.2% (inactive)	114% (inactive)	79.9% (inactive)	18.4% (inactive)	62.2% (inactive)	29.7% (inactive)	74.5% (inactive)	91.2% (inactive)	105% (inactive)	5% (active)	91.7% (inactive)	74.5% (inactive)	55.6% (inactive)	72.8% (inactive)	67.2% (inactive)		104% (inactive)	
Cn1c(I)c(C#C[Si](C)(C)C)c(=O)[nH]c1=O	60.7% (inactive)	86.5% (inactive)	32.8% (inactive)	82.3% (inactive)	-28.4% (active)	-79% (active)	130% (inactive)		-59.7% (active)	-11.7% (active)	77.7% (inactive)	-65% (active)	110% (inactive)		-54.1% (active)	10.6% (inactive)	83.3% (inactive)			46.5% (inactive)
Nc1ncnc2c1c(-c1ccc(Oc3ccccc3)cc1)nn2C[C@H]1SSC[C@H]1O	-75.1% (active)	6.97% (active)	20.7% (inactive)				18.9% (inactive)	11.1% (inactive)	-2.47% (active)	20.5% (inactive)	64.1% (inactive)	25.6% (inactive)	-20.8% (active)	-26.5% (active)	-9.53% (active)	21.6% (inactive)	22.4% (inactive)	-3.37% (active)	-40% (active)	42.8% (inactive)
CCn1c(SCC(=O)c2ccc(Br)cc2)nnc1-c1cc2c([nH]c3ccccc32)c(-c2cccc(O)c2)n1	69.9% (inactive)	67.2% (inactive)	96.5% (inactive)			83.7% (inactive)	73.5% (inactive)	78.5% (inactive)		77.5% (inactive)	95.1% (inactive)	71.4% (inactive)	86.7% (inactive)	88.5% (inactive)	80.4% (inactive)	73.7% (inactive)	81.1% (inactive)	70.4% (inactive)		69.4% (inactive)
Cn1cnc([N+](=O)[O-])c1N1c2ccncc2Sc2ccncc21	94.2% (inactive)	78.8% (inactive)	113% (inactive)	132% (inactive)	75.8% (inactive)	85.7% (inactive)	93.1% (inactive)	94.7% (inactive)	91.6% (inactive)	83.4% (inactive)	99.7% (inactive)	179% (inactive)	92.2% (inactive)		92.7% (inactive)	98.2% (inactive)	97.1% (inactive)			85.8% (inactive)
CCOC(=O)CSc1nnc(-c2cc3c([nH]c4ccccc43)c(-c3cccc(O)c3)n2)n1-c1ccc(C)cc1	37.7% (inactive)	78.8% (inactive)	58.1% (inactive)			92.1% (inactive)	96.8% (inactive)	46.4% (inactive)	17.4% (inactive)	16.7% (inactive)	96.4% (inactive)	72.6% (inactive)	105% (inactive)	28.3% (inactive)	31.1% (inactive)	58.7% (inactive)	89.9% (inactive)	72.6% (inactive)	13.7% (inactive)	76.1% (inactive)
CCc1ccc(C2=C/C(=C/c3ccc(Cl)cc3)C(=O)N2CCc2ccc(S(N)(=O)=O)cc2)cc1	-12.5% (active)	29.7% (inactive)	29% (inactive)				33.1% (inactive)	15% (inactive)	-1.62% (active)	21.5% (inactive)	47.2% (inactive)	32.1% (inactive)	46% (inactive)	27.7% (inactive)	23.6% (inactive)	62.6% (inactive)	51.8% (inactive)	16.5% (inactive)		18.9% (inactive)
NC(=O)C1=C[C@H]2[C@H]3C=C[C@@]2(O)C(=O)O[C@@H]3O1	42.4% (inactive)	63.2% (inactive)	57.6% (inactive)			46.5% (inactive)	81.3% (inactive)	26.9% (inactive)	42.3% (inactive)	48.8% (inactive)	101% (inactive)	29.9% (inactive)	86.6% (inactive)	50.9% (inactive)	16.8% (inactive)	83.5% (inactive)	75.3% (inactive)	54.5% (inactive)	50.7% (inactive)	61.8% (inactive)
CCCCN(CCCC)c1ccc(C(=N)c2ccc(N(C)C)cc2)cc1	-69.6% (active)	-11.9% (active)	-30% (active)	-5.56% (active)	-2.72% (active)	-28.9% (active)	9.81% (active)	1.04% (active)	1.79% (active)	-15.4% (active)	-2.12% (active)	7.13% (active)	-7.53% (active)		-74.3% (active)	-68.9% (active)	-47.4% (active)		-44.4% (active)	-43.3% (active)
CS(=O)(=O)Nc1cccc(-c2ccc3ncnc(Nc4ccc(F)c(Cl)c4)c3c2)c1	-4.95% (active)	7.22% (active)	44.2% (inactive)				-25.7% (active)		0.953% (active)	29% (inactive)	49.1% (inactive)	37% (inactive)	-10.8% (active)	-3.89% (active)	25.9% (inactive)	11.5% (inactive)	39.2% (inactive)	21.1% (inactive)	-2.28% (active)	18.4% (inactive)
CCN(CC)CCN1C(=O)c2c(c3c4ccccc4[nH]c3c3[nH]c4ccccc4c23)C1=O	101% (inactive)	80.3% (inactive)	79.1% (inactive)		62% (inactive)		67.7% (inactive)	78.8% (inactive)	34.8% (inactive)	78.5% (inactive)	88.7% (inactive)	72% (inactive)	83.1% (inactive)	83.3% (inactive)	95.4% (inactive)	86.7% (inactive)	71.3% (inactive)	71.3% (inactive)		74.9% (inactive)
COc1ccc(OCC(O)CN2CCN(c3ccc(Cl)cc3)CC2)cc1 (centres undefined)	135% (inactive)	97.4% (inactive)	105% (inactive)		101% (inactive)		82.8% (inactive)	113% (inactive)	107% (inactive)	61.6% (inactive)		79.8% (inactive)	90.7% (inactive)		105% (inactive)	123% (inactive)	185% (inactive)	76% (inactive)	112% (inactive)	98.9% (inactive)
